Test system: Vero E6 infected with SARS-CoV-2
Test: inhibition of SARS-CoV-2 cytopathic effect; higher = more antiviral protection, active = above 15
Conditions: 48 h

Measured: inhibition of SARS-CoV-2 cytopathic effect

CN(C)CCOC(c1ccccc1)c1ccccc1.Cn1c(=O)c2[nH]c(Cl)nc2n(C)c1=O [dimenhydrinate]
inactive: 1 nM 1.11% | 8.33 nM -2% | 100 nM 0.95% | 833.33 nM 0.58% | 10000 nM 0.68%

c1ccc(C2CC2)c(OCC2=NCCN2)c1 [cirazoline]
inactive: 1 nM -0.75% | 8.33 nM 0.31% | 100 nM -8.08% | 833.33 nM 0.87% | 10000 nM -3.99%

CCOP(=S)(OCC)Oc1ccc2c(C)c(Cl)c(=O)oc2c1 [coumophos]
inactive: 1 nM -3.33% | 8.33 nM 0.82% | 100 nM 0.18% | 833.33 nM -2.21% | 10000 nM -0.05%

C[C@@H]1CN(Cc2ncccn2)C[C@H]1c1nc2c(cnn2C2CCOCC2)c(=O)[nH]1
inactive: 1 nM -1.78% | 8.33 nM 1.47% | 100 nM -0.33% | 833.33 nM 1.24% | 10000 nM -2.82%

CCCC[C@H](NC(=O)[C@@H]1[C@@H]2[C@H](CN1C(=O)[C@@H](NC(=O)NC1(CS(=O)(=O)C(C)(C)C)CCCCC1)C(C)(C)C)C2(C)C)C(=O)C(=O)NC1CC1 [narlaprevir]
inactive: 1 nM 0.96% | 8.33 nM 1.32% | 100 nM 0.06% | 833.33 nM 3.2% | 10000 nM 0.24%

N=C(C[C@@H](O)COc1ccccc1-c1ccccc1)N1CCCCC1
inactive: 1 nM -5.21% | 8.33 nM -4.99% | 100 nM 0.04% | 833.33 nM -2.13% | 10000 nM -2.77%

CN(C)C(=N)NC(=N)N [metformin]
inactive: 1 nM 0.25% | 8.33 nM 1.14% | 100 nM 2.76% | 833.33 nM 1.97% | 10000 nM 5.07%

C[N+](C)(C)CCOP(=O)(O)OC[C@H](O)CO [choline-alfoscerate]
inactive: 1 nM -1.69% | 8.33 nM -1.94% | 100 nM -3.48% | 833.33 nM -1.31% | 10000 nM -2.46%

N#CC(C#N)=Cc1ccc(O)c(O)c1 [tyrphostin-AG-18]
inactive: 1 nM 2.32% | 8.33 nM 2.46% | 100 nM 0.83% | 833.33 nM 0.73% | 10000 nM 0.85%

CN1CCC(=C2c3ccccc3CC(=O)c3sccc32)CC1 [ketotifen]
inactive: 1 nM 1.19% | 8.33 nM 4.8% | 100 nM 2.53% | 833.33 nM 1.27% | 10000 nM -3.64%

Cc1[nH]nc(C(F)(F)F)c1Cc1sc2c(c1C(=O)N1C[C@](C)(O)CO1)c(=O)n(C)c(=O)n2C(C)C
inactive: 1 nM 1.31% | 8.33 nM -1.35% | 100 nM 1.71% | 833.33 nM 0.45% | 10000 nM 2.23%

NC(=S)N/N=C/c1ncccc1N [triapine]
inactive: 1 nM 2.87% | 8.33 nM -0.48% | 100 nM 4.4% | 833.33 nM 3.25% | 10000 nM -6.06%

Cc1ccc2c(c1)c1c3n2CCNC3CCC1 (stereo not given) [pirlindole]
inactive: 1 nM -1.68% | 8.33 nM -2.42% | 100 nM -1.65% | 833.33 nM 0.99% | 10000 nM -3.66%

CN[C@H]1CN(c2ccc3c(=O)c(C(=O)O)cn(-c4nccs4)c3n2)C[C@@H]1OC [voreloxin]
inactive: 1 nM 0.95% | 8.33 nM -1.14% | 100 nM 2.62% | 833.33 nM -0.72% | 10000 nM 0.56%

C[N+]1(C)[C@@H]2CC[C@H]1C[C@@H](OC(=O)C(CO)c1ccccc1)C2 (stereo not given in full) [methylatropine-nitrate]
inactive: 1 nM 1.74% | 8.33 nM 2.06% | 100 nM 2.14% | 833.33 nM 4.12% | 10000 nM 3.88%

CS(=O)(=O)n1cc2c(n1)CN([C@H]1CO[C@H](c3cc(F)ccc3F)[C@@H](N)C1)C2 [omarigliptin]
inactive: 1 nM -0.75% | 8.33 nM 1.81% | 100 nM 0.23% | 833.33 nM 1.96% | 10000 nM 0.42%

COc1ccc2[nH]cc(C3=CCNCC3)c2c1
inactive: 1 nM 1.62% | 8.33 nM -0.77% | 100 nM 0.86% | 833.33 nM -2.22% | 10000 nM -3.05%

O=C1OC(CN2CCOCC2)CN1/N=C/c1ccc([N+](=O)[O-])o1 (stereo not given) [furaltadone]
inactive: 1 nM -10.1% | 8.33 nM -5.96% | 100 nM -8.17% | 833.33 nM -6.67% | 10000 nM -6.1%

CCCCCC(C)N (stereo not given) [tuaminoheptane]
inactive: 1 nM 1.21% | 8.33 nM 1.95% | 100 nM 0.51% | 833.33 nM 3.02% | 10000 nM 1.11%

CCN(c1cc(C#CCN2CCOCC2)cc(C(=O)NCc2c(C)cc(C)[nH]c2=O)c1C)[C@H]1CC[C@H](N(C)CCOC)CC1
inactive: 1 nM -1.56% | 8.33 nM -1.99% | 100 nM 3.36% | 833.33 nM -2.9% | 10000 nM -5.69%

Source: the supplement of paper PMC13380429
